Experimental data taken from PubChem BioAssay (EPA / NIEHS).
Active and inactive are the calls of the source. The calls were made as follows: active = hit-call score of the fitted dose curve at least 0.9, where 1 is the maximum; inactive = score below 0.9.

experiment: ATG_EGR_CIS: Attagene CIS-FACTORIAL HepG2 Assay for human Early Growth Response 1 (EGR1) (AID 2282938); conditions: HepG2 Attagene CIS-FACTORIAL EGR reporter mRNA; actives raise or lower the signal
Summary of the method: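 After a 24 h treatment of transiently transfected HepG2 cells, total RNA was reverse-transcribed and reporter sequences PCR-amplified, labelled and run on capillary electrophoresis. Reporters sit under cis-regulatory promoters sensing endogenous factors.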

| Structure (SMILES) | outcome | AC50 |
| --- | --- | --- |
| C=CC(C)(C)C | inactive | – |
| CCCCCCCCCCCCCOP(=O)(O)O | inactive | – |
| CC(C)=CCC[C@H](C)CCO | inactive | – |
| NC(=O)OCC(COC(N)=O)c1ccccc1 | inactive | – |
| CCCCC(CC)COCC1CO1 (stereo not given) | inactive | – |
| CC(=O)OCC(=O)[C@@]12N=C(C)O[C@@H]1C[C@H]1[C@@H]3CCC4=CC(=O)C=C[C@]4(C)[C@H]3[C@@H](O)C[C@@]12C | inactive | – |
| CC=CC(=O)N(CC)c1ccccc1C | inactive | – |
| CN1C(=O)N(C)C(O)C1O (stereo not given) | inactive | – |
| COc1ccc2nc(N)sc2c1 | inactive | – |
| CCOCC(=O)O | inactive | – |
| Nc1ncn([C@@H]2O[C@H](CO)[C@@H](O)[C@H]2O)c(=O)n1 | inactive | – |
| OC1CCCC1 | inactive | – |
| O=c1c2ccccc2oc2ccccc12 | inactive | – |
| Cc1ccc(C(C)c2ccc(C)c(C)c2)cc1C | inactive | – |
| CC(C)CCCC(C)CC=O (stereo not given) | inactive | – |
| CC(=O)NS(=O)(=O)c1ccc(N)cc1 | inactive | – |
| CCCCCCCC/C=C\CCCCCCCC(=O)OCCO | inactive | – |
| O=C1c2ccccc2C(=O)C1c1nc2ccccc2c(Br)c1O | inactive | – |
| C[C@]12CCC(=O)C=C1CC[C@@H]1[C@@H]2C(=O)C[C@@]2(C)[C@H]1CC[C@]2(O)C(=O)CO | inactive | – |
| CCN(CC#N)c1cccc(C)c1 | inactive | – |

| Structure (SMILES) | outcome | AC50 |
| --- | --- | --- |
| CC1(C)S[C@@H]2[C@H](NC(=O)COc3ccccc3)C(=O)N2[C@H]1C(=O)O | inactive | – |
| COc1c2ccoc2cc2oc(=O)ccc12 | inactive | – |
| O=c1[nH]nc(-c2ccc([N+](=O)[O-])o2)o1 | inactive | – |
| C=C[Si](OC(C)=O)(OC(C)=O)OC(C)=O | inactive | – |
| COc1cc(NC(=O)CC(C)=O)c(OC)cc1Cl | inactive | – |
| O=C(O)CCCC[C@@H]1SC[C@@H]2NC(=O)N[C@@H]21 | inactive | – |
| CCCNC(=O)NS(=O)(=O)c1ccc(Cl)cc1 | inactive | – |
| C=C(C)C(=O)OCCOc1ccccc1 | inactive | – |
| CC(C)(C)C(=O)CCc1ccc(Cl)cc1 | inactive | – |
| COC(=O)/C=C\C(=O)O | inactive | – |
| [Cl][Nd]([Cl])[Cl] | inactive | – |
| NCCCN1CCN(CCCN)CC1 | inactive | – |
| CCCCC(CC)COC(=O)c1ccccc1O (stereo not given) | inactive | – |
| COc1ccc(C(Cl)=C(c2ccc(OC)cc2)c2ccc(OC)cc2)cc1 | inactive | – |
| CCCOC(=O)CCCCC(=O)OCCC | inactive | – |
| CCOC(=O)N1CCC(=C2c3ccc(Cl)cc3CCc3cccnc32)CC1 | – | 6.7 µM (active) |
| c1ccc(-c2ccccn2)nc1 | inactive | – |
| CNC(=S)N(C)C | inactive | – |
| C[C@]12C=CC(=O)C=C1CC[C@@H]1[C@@H]2[C@@H](O)C[C@@]2(C)[C@H]1CC[C@]2(O)C(=O)CO | inactive | – |
| Cc1ccc(C(C)(C)C)cc1 | inactive | – |

experiment: ATG_M_19_CIS: Attagene CIS-FACTORIAL HepG2 Assay for M19 Transcription Factor (Internal Marker) (AID 2282939); conditions: HepG2 Attagene CIS-FACTORIAL M19 internal marker reporter; actives raise or lower the signal
Summary of the method: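 Chemical-treated HepG2 (24 h) with MRTU constructs; reporter transcripts detected by fluorescent RT-PCR fragment analysis on capillary electrophoresis. Internal background marker, DMSO as baseline.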

| Structure (SMILES) | outcome |
| --- | --- |
| C=CC(C)(C)C | inactive |
| CCCCCCCCCCCCCOP(=O)(O)O | inactive |
| CC(C)=CCC[C@H](C)CCO | inactive |
| NC(=O)OCC(COC(N)=O)c1ccccc1 | inactive |
| CCCCC(CC)COCC1CO1 (stereo not given) | inactive |
| CC(=O)OCC(=O)[C@@]12N=C(C)O[C@@H]1C[C@H]1[C@@H]3CCC4=CC(=O)C=C[C@]4(C)[C@H]3[C@@H](O)C[C@@]12C | inactive |
| CC=CC(=O)N(CC)c1ccccc1C | inactive |
| CN1C(=O)N(C)C(O)C1O (stereo not given) | inactive |
| COc1ccc2nc(N)sc2c1 | inactive |
| CCOCC(=O)O | inactive |
| Nc1ncn([C@@H]2O[C@H](CO)[C@@H](O)[C@H]2O)c(=O)n1 | inactive |
| OC1CCCC1 | inactive |
| O=c1c2ccccc2oc2ccccc12 | inactive |
| Cc1ccc(C(C)c2ccc(C)c(C)c2)cc1C | inactive |
| CC(C)CCCC(C)CC=O (stereo not given) | inactive |
| CC(=O)NS(=O)(=O)c1ccc(N)cc1 | inactive |
| CCCCCCCC/C=C\CCCCCCCC(=O)OCCO | inactive |
| O=C1c2ccccc2C(=O)C1c1nc2ccccc2c(Br)c1O | inactive |
| C[C@]12CCC(=O)C=C1CC[C@@H]1[C@@H]2C(=O)C[C@@]2(C)[C@H]1CC[C@]2(O)C(=O)CO | inactive |
| CCN(CC#N)c1cccc(C)c1 | inactive |

| Structure (SMILES) | outcome |
| --- | --- |
| CC1(C)S[C@@H]2[C@H](NC(=O)COc3ccccc3)C(=O)N2[C@H]1C(=O)O | inactive |
| COc1c2ccoc2cc2oc(=O)ccc12 | inactive |
| O=c1[nH]nc(-c2ccc([N+](=O)[O-])o2)o1 | inactive |
| C=C[Si](OC(C)=O)(OC(C)=O)OC(C)=O | inactive |
| COc1cc(NC(=O)CC(C)=O)c(OC)cc1Cl | inactive |
| O=C(O)CCCC[C@@H]1SC[C@@H]2NC(=O)N[C@@H]21 | inactive |
| CCCNC(=O)NS(=O)(=O)c1ccc(Cl)cc1 | inactive |
| C=C(C)C(=O)OCCOc1ccccc1 | inactive |
| CC(C)(C)C(=O)CCc1ccc(Cl)cc1 | inactive |
| COC(=O)/C=C\C(=O)O | inactive |
| [Cl][Nd]([Cl])[Cl] | inactive |
| NCCCN1CCN(CCCN)CC1 | inactive |
| CCCCC(CC)COC(=O)c1ccccc1O (stereo not given) | inactive |
| COc1ccc(C(Cl)=C(c2ccc(OC)cc2)c2ccc(OC)cc2)cc1 | inactive |
| CCCOC(=O)CCCCC(=O)OCCC | inactive |
| CCOC(=O)N1CCC(=C2c3ccc(Cl)cc3CCc3cccnc32)CC1 | inactive |
| c1ccc(-c2ccccn2)nc1 | inactive |
| CNC(=S)N(C)C | inactive |
| C[C@]12C=CC(=O)C=C1CC[C@@H]1[C@@H]2[C@@H](O)C[C@@]2(C)[C@H]1CC[C@]2(O)C(=O)CO | inactive |
| Cc1ccc(C(C)(C)C)cc1 | inactive |
